Structures are written as SMILES. “And” between values parts separate entries of the source, which are not always exact repeats. Equal values may be shown once. Records with an inconclusive call do not appear. Values without a mark were called inactive. The source made the active and inactive calls. Calls come from the whole dose curve; as a rule, active = well fitted inhibition curve with a large enough effect; inconclusive = small, poorly fitted or top-dose-only effect; inactive = no such curve, though single readings can be large or run the other way.
Potency is the fitted concentration of half-maximal effect.

Cruzipain (Trypanosoma cruzi), sequence (P25779 123-467 limits assumed): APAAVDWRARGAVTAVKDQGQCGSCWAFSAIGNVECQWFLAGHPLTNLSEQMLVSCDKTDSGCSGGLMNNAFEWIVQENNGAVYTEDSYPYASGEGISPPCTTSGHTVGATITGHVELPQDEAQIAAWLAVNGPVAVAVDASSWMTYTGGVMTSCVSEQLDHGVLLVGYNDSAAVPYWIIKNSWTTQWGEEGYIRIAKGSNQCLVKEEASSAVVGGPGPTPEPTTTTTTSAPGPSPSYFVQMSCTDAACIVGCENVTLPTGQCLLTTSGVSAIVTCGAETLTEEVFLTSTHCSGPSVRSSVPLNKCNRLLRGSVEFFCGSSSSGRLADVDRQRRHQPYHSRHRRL

The assay concerns the target Cruzipain (Trypanosoma cruzi) (UniProt P25779). Briefly: Confirmation qHTS Assay for Inhibitors of Cruzain.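 For activity change, negative = inhibition: plate controls were uninhibited enzyme control for no effect and buffer wells lacking enzyme for full effect.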 Note: nearly all actives have a fitted effect of over 40% in size. Conditions: purified cruzain, Z-FR-AMC fluorescence, 0.01% Triton. Here is the method:
Cruzain is a cysteine protease from the tropical parasite Trypanosoma cruzi. This assay protocol is a follow-up and confirmation of related AID 1478 (qHTS Assay for Promiscuous and Specific Inhibitors of Cruzain -- with detergent). Cruzain was assayed by the use of fluorogenic coumarin-based substrate Z-FR-AMC: proteolytic cleavage releases AMC, whose fluorescence is measured at 360 nm excitation and 450 nm emission. Purified cruzain was supplied by the labs of Prof. James McKerrow and Brian Shoichet, UC San Francisco. This assay had 0.01% Triton X-100 concentration. See following references for additional details: Jadhav A, et al. J Med Chem. 2010 Jan 14;53(1):37-51. Mott BT, et al. J Med Chem. 2010 Jan 14;53(1):52-60. Assay Provider: Shoichet, Brian; University of California, San Fancisco Screening Center PI: Austin, C.P. Screening Center: NIH Chemical Genomics Center [NCGC]
Buffer: 100 mM Sodium Acetate, pH 5.5, 5 mM DTT, Triton X-100 concentration: 0.01%. Reagents/Controls: Buffer in columns 3 and 4 as negative control (no enzyme). Substrate solution: 2 uM final concentration of Z-FR-AMC (catalog number I-1160, Bachem) dispensed throughout the plate. Enzyme: 1.5 nM Cruzain final concentration in columns 1, 2, 5-48. Column 1 is neutral (100% activity). Column 2 contained titration of covalent inhibitor K11777, starting concentration 1 mM, then 1:2 dilution in duplicate). Assay Steps: Three uL of enzyme or buffer were dispensed to 1536-well Greiner black solid bottom plates. Compounds and controls (23 nL) were transferred via Kalypsys PinTool. The plates were incubated for 15 min at room temperature, and then 1 uL of substrate solution was added to start the reaction. The plates were immediately transferred to and read 4 times every 30 seconds for 2 min on ViewLux High-throughput CCD imager (Perkin-Elmer) using 360 nm excitation and 450 nm emission fluorescence protocol. The fluorescence intensity difference between the third and the first time points (time lapse of 60 seconds) was used to compute reaction progress.
(qHTS replaces the single test concentration by a dilution series.)
`Cc1cccc(Cn2cc(/C=C(/C#N)C(=O)Nc3cccc(Cl)c3)c3ccccc32)c1`: the activity change, negative = inhibition was -2.85%.

In the case of `COc1ccc(/C=C/C(=O)Nc2ccc(-n3nncc3-c3ccc(Br)cc3)cc2)cc1OC`, the Potency is 12.6 µM (active).

Take `CCOc1ccc(-c2csc(NC(=O)c3ccc(S(=O)(=O)N4CCc5ccccc5C4)cc3)n2)cc1`: the activity change, negative = inhibition was -11%.

For the compound `Cc1ccc(COc2ccc3oc(-c4ccccc4)c(C(=O)O)c3c2)cc1`, the activity change, negative = inhibition was -34.5%.

With `N#CN1CCC(NS(=O)(=O)c2ccc(C(F)(F)F)cc2)CC1`, the activity change, negative = inhibition is -6.95%.

Take `O=C(Cn1cc(CNC(=O)c2ccccc2)nn1)Nc1cc(C(F)(F)F)ccc1Cl`: the activity change, negative = inhibition was 2.48%.

On to `O=C(CNC(=O)c1ccccc1)N[C@H](C(=O)Nc1cc(C(F)(F)F)ccc1Cl)c1ccccc1`, for which the activity change, negative = inhibition is -13.5%.

As for `CCC(c1nnnn1Cc1ccccc1)N(Cc1ccccc1)Cc1cc2cc(C)ccc2[nH]c1=O` (stereo not given), the activity change, negative = inhibition is -9.93%.

Regarding `CC1CCCN(c2ccc(C(=O)OCC(=O)N3c4ccccc4Sc4ccccc43)cc2[N+](=O)[O-])C1` (stereo not given), the activity change, negative = inhibition was -7.68%.

For the compound `Cc1ccc(OCCCn2c(CCCNC(=O)C3CCCCC3)nc3ccccc32)cc1`, the activity change, negative = inhibition is -20.3%.

`N#Cc1nc(Nc2cccc(Cl)c2)nc(NC2CCCC2)n1`: the Potency was 0.0794 µM (active).

On to `O=C(NCCCO)c1ccc2nc(-c3ccco3)c(-c3ccco3)nc2c1`, for which the Potency was 12.6 µM (active).

`N#Cc1nc(Nc2ccccc2)nc(NC2CCCC2)n1`: the Potency is 0.708 µM (active).

For the compound `O=C(CNC(=O)C1CCCCC1)OC(C(=O)c1ccccc1)c1ccccc1` (stereo not given), the Potency is 1.26 µM (active).

With `CC(C)C[C@H](N)c1nnc(S(=O)(=O)Cc2ccc(F)cc2)o1`, the activity change, negative = inhibition is -25.7%.

On to `Cc1ccccc1Nc1nc(C#N)nc(NC2CCCC2)n1`, for which the Potency was 0.708 µM (active).

For `O=C(CNC(=O)c1ccccc1Cl)OC(C(=O)Nc1cc(C(F)(F)F)ccc1Cl)c1ccccc1` (stereo not given), the Potency was 8.91 µM (active).

For the compound `N#Cc1nc(N2CCCCC2)nc(N(c2ccccc2)c2ccccc2)n1`, the Potency is 2.24 µM (active).

On to `Cc1ccc(C)c(-c2csc(-c3c(N)c(C(=O)c4ccc5c(c4)OCO5)n4ccccc34)n2)c1`, for which the activity change, negative = inhibition is -1.82%.

For the compound `N#Cc1c(-c2ccccc2)cc(-c2ccco2)c(C#N)c1N`, the activity change, negative = inhibition was -11%.

As to `CN(c1ccccc1)c1nc(C#N)nc(N2CCOCC2)n1`, the Potency is 1.26 µM (active).

As to `CNc1nc(C#N)nc(Nc2ccccc2)n1`, the Potency was 1.26 µM (active).

For the compound `Cc1ccccc1OCC(=O)NCC(=O)OC(c1ccccc1)c1ccccc1`, the activity change, negative = inhibition was -14.6%.

As to `C/C(CC(=O)Nc1ccc(Cl)c(Cl)c1)=N\NC(N)=S`, the Potency was 1.12 µM (active).

On to `COc1ccc(/C=N/NC(=O)c2ccc(Br)cc2)cc1Cn1cc(Cl)cn1`, for which the activity change, negative = inhibition is -13.6%.

Take `Cc1oc(=O)c(NC(=O)c2ccccc2)cc1C(=O)c1ccccc1`: the activity change, negative = inhibition was -5.13%.

In the case of `O=C(CNC(=O)C1CCCCC1)OCC(=O)c1ccc(F)cc1`, the Potency was 2.51 µM (active).

As for `O=C(CNC(=O)c1ccccc1)NCC(=O)OCC(=O)c1cccc2ccccc12`, the activity change, negative = inhibition was -13.9%.

With `CC(C)(C)c1ccc(S(=O)(=O)c2cnc(SCC(=O)Nc3ccc(F)c(Cl)c3)[nH]c2=O)cc1`, the Potency was 3.98 µM (active).

As for `O=C(CNC(=O)C1CCCCC1)OCC(=O)c1ccc(Br)cc1`, the Potency is 2.24 µM (active).

Take `CCCCC(OC(=O)CNC(=O)c1ccccc1)C(=O)Nc1cc(C(F)(F)F)ccc1Cl` (stereo not given): the Potency was 8.91 µM (active).

For `N#Cc1nc(N2CCOCC2)nc(N2CCOCC2)n1`, the Potency is 3.55 µM (active) and 5.01 µM (active).

As for `NC(N)=NCCC[C@H](NC(=O)CNC(=O)c1ccccc1)C(=O)Nc1cc(C(F)(F)F)ccc1Cl`, the activity change, negative = inhibition is -8.36%.

Regarding `N#Cc1nc(Nc2ccc(Br)cc2)nc(NC2CCCC2)n1`, the Potency was 0.501 µM (active).

In the case of `O=C(NCc1nnc(C(=O)Nc2ccc(C(F)(F)F)cc2Cl)o1)c1ccccc1`, the activity change, negative = inhibition is -7.13%.

Consider `Cc1ccc(O/C=C2/Nn3c(nnc3-c3cc(-c4ccccc4)n[nH]3)S2)cc1`, for which the activity change, negative = inhibition was -1.56%.

For `COc1cc2cc(CN(Cc3nnnn3Cc3ccco3)C3CCCCC3)c(=O)[nH]c2cc1OC`, the Potency was 14.1 µM (active).

For the compound `CCNC(=O)c1ccc2nc(-c3ccccc3)c(-c3ccccc3)nc2c1`, the activity change, negative = inhibition was -14.3%.

As for `CC(C)(C)C(=O)O/N=C1/C(=O)N(c2ccccc2)c2ccccc21`, the activity change, negative = inhibition is -24.3%.

As to `COc1ccc(C(=O)NCC(=O)OCC(=O)c2ccc3ccccc3c2)cc1`, the Potency was 15.8 µM (active).

For the origin of these results see PubChem BioAssay AID2158 (National Center for Advancing Translational Sciences (NCATS), 2009).
